# Results taken from the antibiotic and cytotoxicity screens of Wong et al. (2023).
# Among all 39,000 compounds or so, about 1,500 (3.8%) were called active. What follows is part of a selection rich in actives, with near analogues and random picks from the rest.
# Tested on: HSkMC (human skeletal muscle cells)
# Assay: cytotoxicity call (relative viability < 0.9)
# Conditions: 10 µM
row,SMILES,cytotoxicity call
1,C[C@@H]1CN([C@@H](C)CO)C(=O)c2cccc(NC(=O)CCCCCC(=O)Nc3ccccc3N)c2O[C@H]1CN(C)S(=O)(=O)c1cn(C)cn1,inactive
2,Cc1noc(C)c1NC(=O)Nc1ccc2c(c1)C(=O)N([C@H](C)CO)C[C@@H](C)[C@H](CN(C)C(=O)Nc1cccc3ccccc13)OCCCC[C@@H](C)O2,inactive
3,Cc1noc(C)c1NC(=O)Nc1cccc2c1O[C@H](CN(C)Cc1ccc(Cl)c(Cl)c1)[C@H](C)CN([C@@H](C)CO)C2=O,inactive
4,C[C@H](CO)N1C[C@H](C)[C@@H](CN(C)C(=O)Nc2ccc(F)cc2)Oc2ccc(NC(=O)Nc3ccc(C(F)(F)F)cc3)cc2CC1=O,inactive
5,C[C@@H]1CN([C@@H](C)CO)C(=O)c2cc(NC(=O)Nc3ccc(C(F)(F)F)cc3)ccc2O[C@@H]1CN(C)C(=O)Nc1ccc(F)cc1,active
6,C[C@@H]1CCCCO[C@H](CN(C)C(=O)NC2CCCCC2)[C@@H](C)CN([C@@H](C)CO)C(=O)c2cc(NC(=O)Nc3ccc(C(F)(F)F)cc3)ccc2O1,inactive
7,Nc1nnc(CC(=O)O)[nH]1,inactive
8,C[C@@H]1CCCCO[C@@H](CN(C)CC2CC2)[C@H](C)CN([C@H](C)CO)C(=O)c2cc(NC(=O)Nc3cccc4ccccc34)ccc2O1,inactive
9,C[C@@H]1CN([C@H](C)CO)C(=O)c2cc(NC(=O)Cc3cn(C)c4ccccc34)ccc2O[C@H]1CN(C)Cc1ccc(C(F)(F)F)cc1,inactive
10,NC(=S)N/N=C/c1ccncc1,inactive
11,O=C1CN(S(=O)(=O)Cc2ccccc2)C[C@@H]2[C@@H](c3ccc(C#Cc4ccc(F)cc4)cc3)[C@@H](CO)N12,active
12,C=CCNC(=O)[C@@H]1[C@H]2C(=O)O[C@H](c3ccccc3)[C@H](c3ccccc3)N2[C@H](c2ccc(O)cc2)[C@@]12C(=O)N(C(=O)OCCOC)c1ccc(C#Cc3ccc(OC)cc3)cc12,inactive
13,O=C(O)CNC(=O)[C@H]1COc2ccccc2O1,inactive
14,C=CCC[C@H](Cc1ccc(F)cc1)C(=O)OC[C@@H](Cc1c[nH]c2ccccc12)NC(=O)[C@@H](CC=C)CC(=O)N(CCO)Cc1ccccc1,inactive
15,C/C=C/c1cccc(-c2nc(C(=O)NCc3ccc(OC)cc3)cc3c2[C@@H](CCO)N([S@@](=O)C(C)(C)C)C3)c1,inactive
16,C[C@@H]1CCCCO[C@H](CN(C)S(=O)(=O)c2cccs2)[C@@H](C)CN([C@H](C)CO)C(=O)c2cc(NC(=O)C3CCCCC3)ccc2O1,inactive
17,C=CCC[C@H](Cc1ccc(F)cc1)C(=O)O[C@@H](CNC(=O)[C@@H](CC=C)CC(=O)N[C@H](CO)Cc1ccccc1)c1ccccc1,active
18,COCC#Cc1ccc2c(c1)O[C@H](CN(C)S(=O)(=O)c1ccc(F)cc1)[C@@H](C)CN([C@@H](C)CO)S2(=O)=O,inactive
19,Nc1ncnc(Cl)c1N,inactive
20,COc1ccc(S(=O)(=O)Nc2ccc3c(c2)C(=O)N([C@H](C)CO)C[C@@H](C)[C@H](CN(C)Cc2ccc(Oc4ccccc4)cc2)O3)cc1,inactive
21,CO[C@H]1O[C@H](CO)[C@@H](OC(=O)Nc2ccc(Oc3ccccc3)cc2)[C@H](OC(=O)Nc2ccccc2)[C@H]1OC(=O)Nc1ccccc1,inactive

row,SMILES,cytotoxicity call
1,O=C(O)CSCC(=O)N1CCCCC1,inactive
2,Cl.N=C(N)NC(=N)N1CCOCC1,inactive
3,C[C@H]1CN([C@@H](C)CO)C(=O)c2cc(NC(=O)Cc3ccccc3)ccc2O[C@@H]1CN(C)S(=O)(=O)c1ccccc1,inactive
4,Cc1noc(C)c1NC(=O)Nc1ccc2c(c1)C(=O)N([C@@H](C)CO)C[C@H](C)[C@@H](CN(C)C(=O)Nc1cccc3ccccc13)OCCCC[C@@H](C)O2,inactive
5,C=CCNC(=O)[C@@H]1[C@H]2C(=O)O[C@H](c3ccccc3)[C@H](c3ccccc3)N2[C@H](c2ccccc2OCCO)[C@@]12C(=O)Nc1ccc(C#CC3=CCCCC3)cc12,active
6,C[C@@H]1CN([C@@H](C)CO)C(=O)c2cccc(NC(=O)Nc3ccc(C(F)(F)F)cc3)c2O[C@@H]1CN(C)Cc1ccc2c(c1)OCO2,inactive
7,C[C@@H]1CN([C@@H](C)CO)C(=O)c2c(c3ccccc3n2C)-c2ccccc2CO[C@@H]1CN(C)Cc1cccc(F)c1,inactive
8,COC(=O)C1=C(C#N)NC(C)=C(C(=O)OC(C)C)C1c1cccc([N+](=O)[O-])c1 (stereo unspecified),inactive
9,CNC[C@@H]1OCCCC[C@H](C)Oc2ccc(NS(=O)(=O)c3cn(C)cn3)cc2C(=O)N([C@@H](C)CO)C[C@H]1C,inactive
10,COc1ccc(NC(=O)Nc2ccc3c(c2)C(=O)N([C@@H](C)CO)C[C@@H](C)[C@@H](CN(C)C(=O)NC2CCCCC2)OCCCC[C@@H](C)O3)cc1,active
11,CN(C)S(=O)(=O)Nc1cccc(N)c1,inactive
12,O=C(O)CCCN1C(=O)c2cccc3cccc(c23)C1=O,inactive
13,COCC#Cc1ccc2c(c1)O[C@H](CN(C)S(=O)(=O)c1ccc(OC)cc1)[C@H](C)CN([C@@H](C)CO)S2(=O)=O,inactive
14,CS(=O)(=O)Nc1ccc2c(c1)[C@@H]1C[C@@H](CC(=O)NCc3ccc(-c4ccccc4)cc3)O[C@@H](CO)[C@@H]1O2,active
15,COc1ccc(CN(C)C[C@@H]2OCCCC[C@H](C)Oc3ccc(NC(=O)Nc4ccc(F)cc4)cc3C(=O)N([C@H](C)CO)C[C@@H]2C)cc1,inactive
16,C=C(NC(=O)C(=C)NC(=O)c1csc(C2=N[C@H]3c4csc(n4)[C@H]4NC(=O)c5csc(n5)[C@H](C(C)(O)[C@@H](C)O)NC(=O)[C@H]5CSC(=N5)C(=CC)NC(=O)[C@H]([C@@H](C)O)NC(=O)c5csc(n5)[C@]3(CC2)NC(=O)[C@H](C)NC(=O)C(=C)NC(=O)[C@H](C)NC(=O)[C@H]([C@H](C)CC)N[C@@H]2C=Cc3c([C@H](C)O)cc(nc3[C@H]2O)C(=O)O[C@@H]4C)n1)C(N)=O (stereo partly specified),active
17,COc1ccc(S(=O)(=O)N2C[C@H](O)COC[C@@H]3O[C@@H](CC(=O)N[C@H]4CCN(Cc5ccccc5)C4)CC[C@H]32)cc1,inactive
18,C=CCC[C@@H](Cc1ccc(F)cc1)C(=O)O[C@@H](CNC(=O)[C@@H](CC=C)CC(=O)N(CCO)Cc1ccccc1)c1ccccc1,active
19,COc1oc(C(=O)NC2CCCCC2)c(-c2ccc(Cl)cc2)c1S(=O)(=O)c1ccc2c(c1)OCCO2,inactive
20,C[C@@H]1CN([C@@H](C)CO)C(=O)c2cc(NC(=O)C3CCCCC3)ccc2O[C@@H](C)CCCCO[C@@H]1CN(C)C(=O)c1ccncc1,inactive
21,COc1ccc(CN(C)C[C@H]2Oc3ccc(NC(=O)C4CC4)cc3CC(=O)N([C@@H](C)CO)C[C@@H]2C)cc1,inactive

row,SMILES,cytotoxicity call
1,C[C@@H]1CN([C@@H](C)CO)C(=O)c2cc(NC(=O)Nc3cccc4ccccc34)ccc2O[C@@H](C)CCCCO[C@H]1CN(C)CC1CCCCC1,active
2,C[C@H]1CCCCO[C@H](CN(C)C(=O)Nc2cccc3ccccc23)[C@@H](C)CN([C@@H](C)CO)C(=O)c2cc(NS(=O)(=O)c3cn(C)cn3)ccc2O1,inactive
3,O=C(C[C@@H]1C[C@@H]2c3cc(NC(=O)c4ccc5c(c4)OCO5)ccc3O[C@@H]2[C@@H](CO)O1)NCc1ccc(Oc2ccccc2)cc1,active
4,CS(=O)(=O)O.Oc1ccc(C2CNCCc3c2cc(O)c(O)c3Cl)cc1 (stereo unspecified),inactive
5,CC(C)NC(=O)Nc1ccc2c(c1)C(=O)N([C@@H](C)CO)C[C@@H](C)[C@@H](CN(C)S(=O)(=O)c1cn(C)cn1)OCCCC[C@H](C)O2,inactive
6,C[C@H](CO)N1C[C@H](C)[C@@H](CN(C)S(=O)(=O)c2ccc(Cl)cc2)OCCCC[C@H](C)Oc2ccc(NC(=O)c3ccccc3)cc2C1=O,inactive
7,CO[C@@H]1CN(C)C(=O)c2cc(NC(=O)Nc3ccccc3F)ccc2OC[C@@H](C)N(Cc2ccccc2C(=O)O)C[C@@H]1C,inactive
8,C[C@@H]1CN([C@@H](C)CO)C(=O)c2cc(NC(=O)Nc3ccc(F)cc3)ccc2O[C@H]1CN(C)Cc1ccc(C(F)(F)F)cc1,active
9,C[C@H]1CN([C@@H](C)CO)C(=O)Cc2cc(NC(=O)C3CCCCC3)ccc2O[C@@H]1CN(C)Cc1ccc(C(F)(F)F)cc1,inactive
10,C[C@H](CO)N1C[C@H](C)[C@@H](CN(C)Cc2ccc(Oc3ccccc3)cc2)Oc2c(NC(=O)C3CC3)cccc2C1=O,inactive
11,C[C@@H]1CN([C@@H](C)CO)C(=O)Cc2cc(NS(=O)(=O)c3cn(C)cn3)ccc2O[C@H]1CN(C)C(=O)Nc1ccccc1,inactive
12,COc1ccc(NC(=O)Nc2ccc3c(c2)CC(=O)N([C@@H](C)CO)C[C@H](C)[C@@H](CN(C)C(=O)Nc2ccc(C(F)(F)F)cc2)O3)cc1,inactive
13,COc1ccc(NC(=O)Nc2ccc3c(c2)C(=O)N([C@H](C)CO)C[C@H](C)[C@@H](CN(C)Cc2ccc(Cl)c(Cl)c2)OCCCC[C@@H](C)O3)cc1,inactive
14,C[C@H](CO)N1C[C@H](C)[C@H](CN(C)C(=O)Nc2cccc3ccccc23)Oc2c(NC(=O)NC3CCCCC3)cccc2C1=O,inactive
15,COc1ccc(S(=O)(=O)Nc2ccc3c(c2)C(=O)N([C@@H](C)CO)C[C@H](C)[C@@H](CN(C)C(=O)c2ccccc2)OCCCC[C@H](C)O3)cc1,inactive
16,COc1ccc(NC(=O)Nc2ccc3c(c2)C(=O)N([C@H](C)CO)C[C@H](C)[C@@H](CN(C)S(=O)(=O)c2c(C)noc2C)OCCCC[C@@H](C)O3)cc1,inactive
17,COc1ccc(CN(C)C[C@@H]2OCCCC[C@@H](C)Oc3ccc(NS(=O)(=O)c4ccc(F)cc4)cc3C(=O)N([C@H](C)CO)C[C@@H]2C)cc1,inactive
18,CC(C)CC#Cc1ccc2c(c1)O[C@@H](CN(C)S(=O)(=O)c1cccc(F)c1)[C@@H](C)CN([C@@H](C)CO)S2(=O)=O,inactive
19,C[C@H](CO)N1C[C@H](C)[C@@H](CN(C)C(=O)Nc2ccccc2)Oc2ccc(NC(=O)Nc3ccc(C(F)(F)F)cc3)cc2CC1=O,inactive
